We go through seven sequences from article PMC11006913.

Where a chain is given by its changes, count along the chain named.

Holding throughout (assay): PBM; 200 nM protein, PBS
Details in all cases: dsDNA, one strand shown

In assay [1] the target is HOXA4 (Homo sapiens, UniProt Q00056 201-287, W262R).
Assay [2] has as its target HOXA4 (Homo sapiens, UniProt Q00056 201-287).
In assay [3] the target is HOXB6 (Homo sapiens, UniProt P17509 132-218).
For assay [4], the target named is HOXC9 (Homo sapiens, UniProt P31274 178-260, K195R).
Chain of HOXC9 (Homo sapiens, UniProt P31274 178-260, K195R) (P31274 178-260 K195R): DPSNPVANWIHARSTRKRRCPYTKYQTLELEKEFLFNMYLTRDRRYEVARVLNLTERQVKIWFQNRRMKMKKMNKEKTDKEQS
Assay [5] has as its target ALX4 (Homo sapiens, UniProt Q9H161 200-286).
For assay [6], the target named is ALX4 (Homo sapiens, UniProt Q9H161 200-286, Q225E).
Chain of ALX4 (Homo sapiens, UniProt Q9H161 200-286, Q225E) (Q9H161 200-286 Q225E): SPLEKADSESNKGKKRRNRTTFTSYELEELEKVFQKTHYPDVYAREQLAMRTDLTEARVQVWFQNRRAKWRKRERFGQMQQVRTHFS
Assay [7] has as its target HOXC9 (Homo sapiens, UniProt P31274 178-260).
The target in assay [8] is HOXC9 (Homo sapiens, UniProt P31274 178-260, R193K).
Chain of HOXC9 (Homo sapiens, UniProt P31274 178-260, R193K) (P31274 178-260 R193K): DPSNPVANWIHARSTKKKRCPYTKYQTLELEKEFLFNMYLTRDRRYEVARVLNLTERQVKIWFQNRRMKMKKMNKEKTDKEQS
In assay [9] the target is HOXC9 (Homo sapiens, UniProt P31274 178-260, R222W).
Chain of HOXC9 (Homo sapiens, UniProt P31274 178-260, R222W) (P31274 178-260 R222W): as the sequence (P31274 178-260 R193K) above, with K16R, R45W counted along it
In assay [10] the target is HOXC10 (Homo sapiens, UniProt Q9NYD6 254-340).
Chain of HOXC10 (Homo sapiens, UniProt Q9NYD6 254-340) (Q9NYD6 254-340): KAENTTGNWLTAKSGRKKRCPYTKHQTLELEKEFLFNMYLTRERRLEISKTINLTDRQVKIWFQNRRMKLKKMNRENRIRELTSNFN
The target of assay [11] is HOXA2 (Homo sapiens, UniProt O43364 129-215, R185T).
Chain of HOXA2 (Homo sapiens, UniProt O43364 129-215, R185T) (O43364 129-215 R185T): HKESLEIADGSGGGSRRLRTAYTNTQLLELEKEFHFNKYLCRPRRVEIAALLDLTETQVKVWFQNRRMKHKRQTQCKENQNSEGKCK
The target in assay [12] is HOXA2 (Homo sapiens, UniProt O43364 129-215, R185K).
Chain of HOXA2 (Homo sapiens, UniProt O43364 129-215, R185K) (O43364 129-215 R185K): as the sequence (O43364 129-215 R185T) above, with T57K counted along it
Assay [13] concerns the target HOXC10 (Homo sapiens, UniProt Q9NYD6 254-340, K271E).
The target of assay [14] is HOXA2 (Homo sapiens, UniProt O43364 129-215, Y150S).
Chain of HOXA2 (Homo sapiens, UniProt O43364 129-215, Y150S) (O43364 129-215 Y150S): as the sequence (O43364 129-215 R185T) above, with Y22S, T57R counted along it
Assay [15] concerns the target HOXA2 (Homo sapiens, UniProt O43364 129-215).
Assay [16] has as its target HOXB6 (Homo sapiens, UniProt P17509 132-218, K202E).
For assay [17], the target named is ALX3 (Homo sapiens, UniProt O95076 139-225, N203Q).
Chain of ALX3 (Homo sapiens, UniProt O95076 139-225, N203Q) (O95076 139-225 N203Q): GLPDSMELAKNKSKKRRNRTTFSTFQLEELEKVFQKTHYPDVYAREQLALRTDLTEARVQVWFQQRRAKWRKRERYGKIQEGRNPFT
In assay [18] the target is ALX3 (Homo sapiens, UniProt O95076 139-225).
Chain of ALX3 (Homo sapiens, UniProt O95076 139-225) (O95076 139-225): as the sequence (O95076 139-225 N203Q) above, with Q65N counted along it
Assay [19] has as its target ALX3 (Homo sapiens, UniProt O95076 139-225, N203S).
The target of assay [20] is T1, PAX4 (Homo sapiens, UniProt O43316 9-242, R200K).
T1 sequence: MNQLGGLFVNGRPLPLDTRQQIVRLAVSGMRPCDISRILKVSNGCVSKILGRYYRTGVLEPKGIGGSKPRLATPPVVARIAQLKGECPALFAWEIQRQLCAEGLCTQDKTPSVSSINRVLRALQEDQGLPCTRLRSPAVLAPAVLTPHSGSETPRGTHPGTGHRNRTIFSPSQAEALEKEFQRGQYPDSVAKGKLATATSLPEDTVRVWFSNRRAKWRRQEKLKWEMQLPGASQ

Assay [21] has as its target PRRX1 (Homo sapiens, UniProt P54821 80-166, F113S).
The target in assay [22] is T2, PAX4 (Homo sapiens, UniProt O43316 9-242).
T2 sequence: T1 sequence with K192R

The target of assay [23] is ALX1 (Homo sapiens, UniProt Q15699 118-204, L144V).
Chain of ALX1 (Homo sapiens, UniProt Q15699 118-204, L144V) (Q15699 118-204 L144V): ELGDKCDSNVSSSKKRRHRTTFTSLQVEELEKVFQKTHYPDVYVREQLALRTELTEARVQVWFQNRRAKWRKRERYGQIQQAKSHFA
Assay [24] addresses T3, PAX4 (Homo sapiens, UniProt O43316 9-242, R200Q).
T3 sequence: T1 sequence with K192Q

Assay [25] deals with ALX1 (Homo sapiens, UniProt Q15699 118-204, L144R).
Chain of ALX1 (Homo sapiens, UniProt Q15699 118-204, L144R) (Q15699 118-204 L144R): as the sequence (Q15699 118-204 L144V) above, with V27R counted along it
Assay [26] has as its target T4, PAX4 (Homo sapiens, UniProt O43316 9-242, F177V).
T4 sequence: T1 sequence with F169V, K192R

The target of assay [27] is T5, PAX4 (Homo sapiens, UniProt O43316 9-242, F177Y).
T5 sequence: T1 sequence with F169Y, K192R

Assay [28] addresses PROP1 (Homo sapiens, UniProt O75360 56-141).
Assay [29] has as its target PROP1 (Homo sapiens, UniProt O75360 56-141, R99H).
Assay [30] deals with ALX3 (Homo sapiens, UniProt O95076 139-225, L168Q).
Chain of ALX3 (Homo sapiens, UniProt O95076 139-225, L168Q) (O95076 139-225 L168Q): as the sequence (O95076 139-225 N203Q) above, with L30Q, Q65N counted along it
In assay [31] the target is ALX3 (Homo sapiens, UniProt O95076 139-225, L168V).
Chain of ALX3 (Homo sapiens, UniProt O95076 139-225, L168V) (O95076 139-225 L168V): as the sequence (O95076 139-225 N203Q) above, with L30V, Q65N counted along it
Assay [32] has as its target PROP1 (Homo sapiens, UniProt O75360 56-141, F88S).
Assay [33] deals with T6, PAX4 (Homo sapiens, UniProt O43316 9-242, R227W).
T6 sequence: T1 sequence with K192R, R219W

The target in assay [34] is PRRX1 (Homo sapiens, UniProt P54821 80-166).
Chain of PRRX1 (Homo sapiens, UniProt P54821 80-166) (P54821 80-166): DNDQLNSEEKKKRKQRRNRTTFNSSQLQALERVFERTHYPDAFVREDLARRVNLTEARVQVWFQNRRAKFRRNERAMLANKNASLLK

Chain of HOXC9 (Homo sapiens, UniProt P31274 178-260) (P31274 178-260): as the sequence (P31274 178-260 R193K) above, with K16R counted along it
Chain of HOXA4 (Homo sapiens, UniProt Q00056 201-287, W262R) (Q00056 201-287 W262R): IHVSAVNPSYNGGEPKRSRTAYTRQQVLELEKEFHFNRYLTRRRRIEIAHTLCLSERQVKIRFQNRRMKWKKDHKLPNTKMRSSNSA
Chain of ALX4 (Homo sapiens, UniProt Q9H161 200-286) (Q9H161 200-286): as the sequence (Q9H161 200-286 Q225E) above, with E26Q counted along it
Chain of HOXC10 (Homo sapiens, UniProt Q9NYD6 254-340, K271E) (Q9NYD6 254-340 K271E): as the sequence (Q9NYD6 254-340) above, with K18E counted along it
Chain of HOXA4 (Homo sapiens, UniProt Q00056 201-287) (Q00056 201-287): as the sequence (Q00056 201-287 W262R) above, with R62W counted along it
Chain of HOXB6 (Homo sapiens, UniProt P17509 132-218) (P17509 132-218): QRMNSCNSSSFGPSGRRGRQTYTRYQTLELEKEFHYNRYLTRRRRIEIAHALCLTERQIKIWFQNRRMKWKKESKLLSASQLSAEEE
Chain of ALX3 (Homo sapiens, UniProt O95076 139-225, N203S) (O95076 139-225 N203S): as the sequence (O95076 139-225 N203Q) above, with Q65S counted along it
Chain of PRRX1 (Homo sapiens, UniProt P54821 80-166, F113S) (P54821 80-166 F113S): as the sequence (P54821 80-166) above, with F34S counted along it
Chain of PROP1 (Homo sapiens, UniProt O75360 56-141, R99H) (O75360 56-141 R99H): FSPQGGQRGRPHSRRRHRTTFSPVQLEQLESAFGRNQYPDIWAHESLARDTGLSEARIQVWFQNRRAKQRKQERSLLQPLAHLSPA
Chain of PROP1 (Homo sapiens, UniProt O75360 56-141, F88S) (O75360 56-141 F88S): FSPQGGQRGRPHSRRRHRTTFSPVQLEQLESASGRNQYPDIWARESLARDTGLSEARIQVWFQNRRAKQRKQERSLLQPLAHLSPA
Chain of HOXA2 (Homo sapiens, UniProt O43364 129-215) (O43364 129-215): as the sequence (O43364 129-215 R185T) above, with T57R counted along it
Chain of HOXB6 (Homo sapiens, UniProt P17509 132-218, K202E) (P17509 132-218 K202E): as the sequence (P17509 132-218) above, with K71E counted along it
Chain of PROP1 (Homo sapiens, UniProt O75360 56-141) (O75360 56-141): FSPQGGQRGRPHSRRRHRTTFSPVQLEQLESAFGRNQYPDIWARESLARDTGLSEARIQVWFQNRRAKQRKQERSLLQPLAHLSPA

ATATAACG: the binding signal with HOXA4 [1] was 10.4 upbm affinity estimate (log intensity, higher = more binding, comparable within an allelic series); with HOXA4 [2] it was 11.4 upbm affinity estimate (log intensity, higher = more binding, comparable within an allelic series); with HOXB6 [3], 10.7 upbm affinity estimate (log intensity, higher = more binding, comparable within an allelic series).
Consider GCCCGAGC, for which the binding signal with HOXC9 [4] was 9.54 upbm affinity estimate (log intensity, higher = more binding, comparable within an allelic series); with ALX4 [5], 8.18 upbm affinity estimate (log intensity, higher = more binding, comparable within an allelic series); with ALX4 [6], 8.13 upbm affinity estimate (log intensity, higher = more binding, comparable within an allelic series); in the assay with HOXC9 [7], 9.62 upbm affinity estimate (log intensity, higher = more binding, comparable within an allelic series); in the assay with HOXC9 [8] it was 9.44 upbm affinity estimate (log intensity, higher = more binding, comparable within an allelic series); with HOXC9 [9], 9.78 upbm affinity estimate (log intensity, higher = more binding, comparable within an allelic series).
In the case of CCAGTCGG, the binding signal was 9.76 upbm affinity estimate (log intensity, higher = more binding, comparable within an allelic series) in the assay with HOXC9 [4]; 10.1 upbm affinity estimate (log intensity, higher = more binding, comparable within an allelic series) with HOXC10 [10]; 7.11 upbm affinity estimate (log intensity, higher = more binding, comparable within an allelic series) with HOXA2 [11]; 9.93 upbm affinity estimate (log intensity, higher = more binding, comparable within an allelic series) in the assay with HOXC9 [7]; 9.79 upbm affinity estimate (log intensity, higher = more binding, comparable within an allelic series) with HOXC9 [8]; 10.4 upbm affinity estimate (log intensity, higher = more binding, comparable within an allelic series) with HOXA2 [12]. Besides, the binding signal with HOXC10 [13] is 10 upbm affinity estimate (log intensity, higher = more binding, comparable within an allelic series); with HOXC9 [9] it was 9.69 upbm affinity estimate (log intensity, higher = more binding, comparable within an allelic series); in the assay with HOXA2 [14], 10.4 upbm affinity estimate (log intensity, higher = more binding, comparable within an allelic series); with HOXA2 [15], 7.25 upbm affinity estimate (log intensity, higher = more binding, comparable within an allelic series).
Consider TAAGATGA, for which the binding signal is 10.9 upbm affinity estimate (log intensity, higher = more binding, comparable within an allelic series) with HOXC9 [4]; 9.54 upbm affinity estimate (log intensity, higher = more binding, comparable within an allelic series) with HOXB6 [16]; 10.7 upbm affinity estimate (log intensity, higher = more binding, comparable within an allelic series) in the assay with HOXC9 [7]; 8.17 upbm affinity estimate (log intensity, higher = more binding, comparable within an allelic series) with ALX3 [17]; 10.9 upbm affinity estimate (log intensity, higher = more binding, comparable within an allelic series) with HOXC9 [8]; 9.17 upbm affinity estimate (log intensity, higher = more binding, comparable within an allelic series) with ALX3 [18]. The binding signal was 10.2 upbm affinity estimate (log intensity, higher = more binding, comparable within an allelic series) in the assay with HOXC9 [9]; 8.25 upbm affinity estimate (log intensity, higher = more binding, comparable within an allelic series) with ALX3 [19]; 10.1 upbm affinity estimate (log intensity, higher = more binding, comparable within an allelic series) in the assay with HOXB6 [3].
For CCCTCCAG, the binding signal in the assay with HOXC9 [4] is 9.59 upbm affinity estimate (log intensity, higher = more binding, comparable within an allelic series); with HOXC10 [10], 10.1 upbm affinity estimate (log intensity, higher = more binding, comparable within an allelic series); in the assay with HOXC9 [7] it was 9.64 upbm affinity estimate (log intensity, higher = more binding, comparable within an allelic series); with HOXC9 [8], 9.54 upbm affinity estimate (log intensity, higher = more binding, comparable within an allelic series); with HOXC10 [13], 10.1 upbm affinity estimate (log intensity, higher = more binding, comparable within an allelic series); in the assay with HOXC9 [9], 9.74 upbm affinity estimate (log intensity, higher = more binding, comparable within an allelic series).
Regarding AACGAATT, the binding signal is 10.3 upbm affinity estimate (log intensity, higher = more binding, comparable within an allelic series) with HOXA4 [1] and 11.6 upbm affinity estimate (log intensity, higher = more binding, comparable within an allelic series) in the assay with HOXA4 [2].
TAATTTAA: the binding signal with HOXC9 [4] is 12.2 upbm affinity estimate (log intensity, higher = more binding, comparable within an allelic series); with ALX4 [5], 13.7 upbm affinity estimate (log intensity, higher = more binding, comparable within an allelic series); with PAX4 [20], 11.7 upbm affinity estimate (log intensity, higher = more binding, comparable within an allelic series); with PRRX1 [21] it was 11.2 upbm affinity estimate (log intensity, higher = more binding, comparable within an allelic series); with PAX4 [22], 12.2 upbm affinity estimate (log intensity, higher = more binding, comparable within an allelic series); in the assay with ALX4 [6] it was 12.7 upbm affinity estimate (log intensity, higher = more binding, comparable within an allelic series). For the same sequence, the binding signal was 12.2 upbm affinity estimate (log intensity, higher = more binding, comparable within an allelic series) in the assay with HOXC9 [7]; 11.4 upbm affinity estimate (log intensity, higher = more binding, comparable within an allelic series) in the assay with ALX1 [23]; 8.49 upbm affinity estimate (log intensity, higher = more binding, comparable within an allelic series) in the assay with ALX3 [17]; 11.9 upbm affinity estimate (log intensity, higher = more binding, comparable within an allelic series) with PAX4 [24]; 12.2 upbm affinity estimate (log intensity, higher = more binding, comparable within an allelic series) with HOXC9 [8]; 11.1 upbm affinity estimate (log intensity, higher = more binding, comparable within an allelic series) in the assay with ALX1 [25]. The binding signal is 10.6 upbm affinity estimate (log intensity, higher = more binding, comparable within an allelic series) with PAX4 [26]; 12.4 upbm affinity estimate (log intensity, higher = more binding, comparable within an allelic series) with ALX3 [18]; 11 upbm affinity estimate (log intensity, higher = more binding, comparable within an allelic series) with PAX4 [27]; 11 upbm affinity estimate (log intensity, higher = more binding, comparable within an allelic series) with PROP1 [28]; 10.6 upbm affinity estimate (log intensity, higher = more binding, comparable within an allelic series) in the assay with PROP1 [29]; 10.2 upbm affinity estimate (log intensity, higher = more binding, comparable within an allelic series) with ALX3 [30]. Also, the binding signal was 10.9 upbm affinity estimate (log intensity, higher = more binding, comparable within an allelic series) with HOXC9 [9]; 9.7 upbm affinity estimate (log intensity, higher = more binding, comparable within an allelic series) with ALX3 [31]; 7.76 upbm affinity estimate (log intensity, higher = more binding, comparable within an allelic series) in the assay with PROP1 [32]; 10.9 upbm affinity estimate (log intensity, higher = more binding, comparable within an allelic series) with PAX4 [33]; 8.64 upbm affinity estimate (log intensity, higher = more binding, comparable within an allelic series) in the assay with ALX3 [19]; 13.3 upbm affinity estimate (log intensity, higher = more binding, comparable within an allelic series) with PRRX1 [34].
